Test results as given in PubChem BioAssay AID720597 (Broad Institute, 2013).
Results with a measured potency or affinity are listed apart.

Molecular target: NAD-dependent protein deacylase sirtuin-5, mitochondrial (Homo sapiens) (UniProt Q9NXA8)
Test: blockers of sirtuin-5 peptide desuccinylation – biochemical, fluorescence imaging, cherry-pick, set 6, dose response (AID 720597);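 also: lower AMC signal can also come from blocking the trypsin step; 0% = median of neutral control wells and -100% = median of positive control wells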
Conditions: Purified SirT5, succinyl-peptide-AMC/trypsin fluorescence; series mostly up to 15 µM; activity change, negative = inhibition: at the top concentration;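 active = fitted half-maximal dose no more than twice the top valid tested dose, for compounds that lower signal; inconclusive = fit invalid, or curve flat with activity between -70 and -30; inactive = potency past limit, curve flat within ±30, or signal increasing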

NAD-dependent protein deacylase sirtuin-5, mitochondrial (Homo sapiens), sequence (Q9NXA8 whole entry, looked up): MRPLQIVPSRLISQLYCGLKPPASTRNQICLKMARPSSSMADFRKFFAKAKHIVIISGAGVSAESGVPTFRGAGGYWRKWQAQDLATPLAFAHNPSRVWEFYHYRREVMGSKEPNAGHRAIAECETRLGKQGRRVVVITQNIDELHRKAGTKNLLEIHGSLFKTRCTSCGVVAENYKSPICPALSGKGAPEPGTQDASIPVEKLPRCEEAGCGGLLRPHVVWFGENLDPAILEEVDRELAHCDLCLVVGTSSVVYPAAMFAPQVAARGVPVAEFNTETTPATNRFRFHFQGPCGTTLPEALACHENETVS

Activity change, negative = inhibition, inactive:
C[C@H]1CN([C@@H](C)CO)C(=O)c2cc(NC(=O)Nc3ccc(C(F)(F)F)cc3)ccc2O[C@H]1CN(C)S(=O)(=O)c1ccc(Cl)cc1 -4.25%
Cc1cc(C)cc(NC(=O)C2CC(=O)n3ncnc3N2)c1 (stereo not given) -3.96% [at 18 µM]
C[C@@H]1CN([C@@H](C)CO)S(=O)(=O)c2ccc(/C=C/c3ccccc3)cc2O[C@@H]1CN(C)C(=O)C1CC1 7.63%
CCCNC(=O)N1C[C@@H](O)COC[C@@H]2O[C@H](CC(=O)N3CCC(Cc4ccccc4)CC3)CC[C@H]21 -18.4%
C[C@H](O)C#Cc1ccc2c(c1)O[C@@H](CN(C)Cc1ccc(-c3ccccc3)cc1)[C@@H](C)CN([C@H](C)CO)S2(=O)=O 10.3%
COc1ccc(S(=O)(=O)N(C)C[C@H]2Oc3cc(C#CC4CC4)ccc3S(=O)(=O)N([C@@H](C)CO)C[C@@H]2C)cc1 11.5%
Cc1noc(C)c1NC(=O)Nc1cccc2c1O[C@H](CN(C)Cc1ccc(Oc3ccccc3)cc1)[C@H](C)CN([C@@H](C)CO)C2=O -15.4%
COc1ccc(S(=O)(=O)Nc2ccc3c(c2)C(=O)N([C@H](C)CO)C[C@@H](C)[C@@H](CN(C)Cc2ccc(C(F)(F)F)cc2)OCCCC[C@H](C)O3)cc1 -3.42%
CCCC#Cc1ccc2c(c1)O[C@@H](CN(C)CC1CCOCC1)[C@H](C)CN([C@H](C)CO)S2(=O)=O -17.3%
COc1ccc(S(=O)(=O)N(C)C[C@@H]2OCCCC[C@H](C)Oc3ccc(NS(=O)(=O)c4ccc(C)cc4)cc3C(=O)N([C@H](C)CO)C[C@H]2C)cc1 -12.7%
